Experiment [1] in a line: rapamycin-like changes in RPL19A-GFP expression – cell-based, S. cerevisiae, multiplex flow cytometry, primary screen (AID 1862; in the data active means percent of DMSO control GFP below about 86%;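 further: lower values mimic rapamycin by blocking the RPL19A rise seen in DMSO cells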). The note with it: S. cerevisiae RPL19A-GFP strain, flow cytometry fluorescence, 3 h; at 10 µM; stronger effect = lower value. A general note: Flow cytometry measures light scatter and fluorescence of single cells or particles in a stream.
Experiment [2] can be described thus: TOR pathway GLN3 branch reporter MEP2-GFP changes – S. cerevisiae, multiplex flow cytometry, primary screen (AID 1867;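 active means GFP response, as percent of the DMSO control, above the screen-wide mean plus 3 SD, about 139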;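 further: median GFP channel fluorescence of barcode-gated MEP2-GFP cells measured by flow cytometry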). The note with it: S. cerevisiae MEP2-GFP strain, 3 h, at 10 µM, stronger effect = higher value, 100% means same as DMSO wells.
Experiment [3] in a line: TOR pathway RTG branch CIT2 reporter changes – S. cerevisiae, GFP fusion, multiplex flow cytometry, primary screen (AID 1870).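 Further: barcoded CIT2-GFP strain pooled with four other GFP strains with rapamycin as positive control; median GFP fluorescence per well over plate mean of DMSO wells so 100% = DMSO.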 The note with it: S. cerevisiae CIT2-GFP expression, 3 h, at 10 µM, stronger effect = higher value.
The nature of experiment [4]: TOR pathway LAP4-GFP level changes – S. cerevisiae, multiplex flow cytometry, primary screen (AID 1873;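 active means GFP signal, as percent of the solvent control, above the screen mean plus 3 SD, about 149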). The note with it: S. cerevisiae LAP4-GFP expression, 3 h, at 10 µM, stronger effect = higher value.
Experiment [5] is described as follows: yeast AGP1-GFP level changes, GLN3 branch – cell-based, multiplex flow cytometry, S. cerevisiae, primary screen (AID 1887;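 active means GFP signal above the screen-wide mean plus 3 SD, that is over about 124.5% of the solvent control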;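 further: AGP1-GFP fusion strain of S. cerevisiae within a five-strain barcoded multiplex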). The settings on record: 3 h, at 10 µM, stronger effect = higher value.
A short description of experiment [6]: reduced mouse 2C T cell binding to pMHC/ICAM-1 vesicles – MLPCN validation set, flow cytometry, LFA-1/ICAM-1 modulator project, pilot screen (AID 2523;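 active means response below a set limit, under 55% cells CD8-positive and vesicle-bound, and CD8 cells' 90th-percentile brightness under 279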;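 on vesicle binding response: mean PE anti-B7-1 fluorescence of CD8+ cells relative to row control; 100% = QL9-loaded vesicles with DMSO vehicle in the same plate row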). The settings on record: 2C mouse CD8+ T cells, at 7 µM, stronger effect = lower value; double positive events: measured here: CD8+/vesicle+ event percentage.
For experiment [7], the target named is Integrin beta-1 (Homo sapiens) + Integrin alpha-4 (Homo sapiens) (UniProt P13612+P05556). As to the kind of experiment: alpha4beta1 integrin LIBS antibody binding reduction – U937 cells, HUTS-21 mAb, flow cytometry, validation set, VLA-4 allosteric modulator project, pilot screen (AID 2674;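 active means inhibition above 50%, about 3 SD of the validation set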;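 further: antibody binding induced by the VLA-4 ligand LDV present at three times its Kd; 0% = LDV ligand with antibody and no compound and 100% = antibody without LDV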). The settings on record: HUTS-21 LIBS mAb binding, at 6.7 µM, stronger effect = higher value, binding induced by LDV ligand.

Experiment [8] in a line: calorie-restriction mimetic ROS inhibitors, yeast – validation compound set, pilot screen (AID 2706;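 active means superoxide response below 65% of plate, a cut near 3 SD across the whole screen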;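 further: yeast exposed to compound for one week at 30 degrees C before staining; 100% = mean of all compound wells on the same plate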). The settings on record: S. cerevisiae aging, superoxide DHE fluorescence; at 10 µM; stronger effect = lower value.
The target of experiment [9] is Beta-adrenergic receptor kinase 1 (Homo sapiens) (UniProt P25098). Briefly: GRK2 binders displacing RNA aptamer, biochemical, validation, human GRK2, bead flow cytometry (AID 488806;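 active means aptamer binding inhibition above 30%, about 3 SD of noise from non-fluorescent compounds; inactive means inhibition at or below 30%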). The note with it: bead-bound GRK2, FAM-aptamer displacement, at 10 µM, stronger effect = higher value.
Experiment [10] has as its target Beta-2 adrenergic receptor (Homo sapiens) (UniProt P07550). As to the kind of experiment: agonist-induced loss of surface beta2AR – cell-based, FAP fluorogen, flow cytometry, validation set, pilot screen (AID 504459;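 active means percent response above 42, roughly 3 SD of non-fluorescent test compounds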;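 further: agonist-driven loss of surface beta2AR via internalization measured by FAP dye flow cytometry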). The settings on record: Am2.2-beta2AR cells, at 10 µM, stronger effect = higher value.
The target in experiment [11] is AP-2 complex subunit beta (Homo sapiens) (UniProt P63010). Briefly: beta-arrestin/AP2 interaction blockers – biochemical, validation set, GST-AP2 beads, flow cytometry, pilot screen (AID 504541;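 active means inhibition above 54%, about 3 SD of non-fluorescent compounds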;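 further: AP2 carries R879A mutation and is captured from E. coli lysate; bead-bound FITC arrestin peptide fluorescence measuring arrestin peptide binding to AP2; 0% = DMSO wells and 100% = excess unlabeled arrestin peptide control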). The settings on record: FITC arrestin peptide, at 10 µM, stronger effect = higher value, AP2 beta2 appendage fragment, R879A mutant.
Experiment [12] in a line: cytosolic pH regulators acting via V-ATPase – S. cerevisiae, pHLuorin, HTS validation (AID 504600; in the data active means response above about 15%;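 further: plate controls were DMSO for no effect and reference compound for full effect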). The note with it: V-ATPase proton transport, at 10 µM, stronger effect = higher value.
The test system of experiment [13] is anti-desmoglein-3 scFv antibody binding to human DSG3. Briefly: blockers of pathogenic pemphigus antibody–desmoglein-3 binding – biochemical, validation compound set, bead-based, flow cytometry, pilot screen (AID 588368;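 active means binding below the plate cutoff, the plate median minus 3 SD, with a reading above zero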;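 further: signal is the median channel fluorescence of bead-bound GFP antibody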). The settings on record: Protein G beads, DSG3-Fc, scFv-GFP binding, at 10 µM, stronger effect = lower value.
Experiment [14] can be described thus: Nile Red efflux blockade in pump-expressing yeast – validation compound set, multiplex, phenotypic, pilot screen (AID 588506;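 active means efflux inhibition above 0.42, the validation set average plus 4 SD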;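 further: Nile Red retained in cells so higher fluorescence means more efflux inhibition; 0 = negative control wells and 1 = enniatin B 25 µM full block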). The note with it: S. cerevisiae pump-expressing triplex, Nile Red efflux flow cytometry; at 10 µM; stronger effect = higher value; the pumps come from Candida albicans.
Experiment [15] concerns the target ATP-binding cassette sub-family B member 6 (Homo sapiens) (UniProt Q9NP58). As to the kind of experiment: blockers of ABCB6-driven porphyrin uptake – K562-ABCB6 cells, flow cytometry, validation set, pilot screen (AID 588550;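 active means inhibition above the screen-wide mean plus 3 SD, about 51%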;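 further: 0% = DMSO wells and 100% = benzethonium chloride 70 µM positive control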). The settings on record: K562-ABCB6 porphyrin accumulation, 1 h, at 10 µM, stronger effect = higher value.
Experiment [16] in a line: AML differentiation inducers, ER-HoxA9 marrow cells – cell-based, GFP/MAC1 double positive, flow cytometry, validation set, primary screen (AID 588685;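 active means differentiation response of at least 50%, scaled between solvent and reference control, from cells with both markers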;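 further: compound exposure lasts four days before antibody staining and flow analysis; 0% = DMSO wells and 100% = 5 µM fulvestrant positive control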). The note with it: stronger effect = higher value, normalized: vehicle 0, fulvestrant 100.

Structures are written as SMILES. Inconclusive results are not listed. Activity calls are given as the source filed them.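 How the source made its calls, unless noted: active means percent response above a set limit, the screen-wide mean plus 3 SD (cut at about 130% in these data); inactive means the rest.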

In general, inhibition refers to the drop in the measured response relative to a control, in per cent.

Sequence of AP-2 complex subunit beta (Homo sapiens) (P63010 whole entry, looked up, the tested form may be a part, one chain of several): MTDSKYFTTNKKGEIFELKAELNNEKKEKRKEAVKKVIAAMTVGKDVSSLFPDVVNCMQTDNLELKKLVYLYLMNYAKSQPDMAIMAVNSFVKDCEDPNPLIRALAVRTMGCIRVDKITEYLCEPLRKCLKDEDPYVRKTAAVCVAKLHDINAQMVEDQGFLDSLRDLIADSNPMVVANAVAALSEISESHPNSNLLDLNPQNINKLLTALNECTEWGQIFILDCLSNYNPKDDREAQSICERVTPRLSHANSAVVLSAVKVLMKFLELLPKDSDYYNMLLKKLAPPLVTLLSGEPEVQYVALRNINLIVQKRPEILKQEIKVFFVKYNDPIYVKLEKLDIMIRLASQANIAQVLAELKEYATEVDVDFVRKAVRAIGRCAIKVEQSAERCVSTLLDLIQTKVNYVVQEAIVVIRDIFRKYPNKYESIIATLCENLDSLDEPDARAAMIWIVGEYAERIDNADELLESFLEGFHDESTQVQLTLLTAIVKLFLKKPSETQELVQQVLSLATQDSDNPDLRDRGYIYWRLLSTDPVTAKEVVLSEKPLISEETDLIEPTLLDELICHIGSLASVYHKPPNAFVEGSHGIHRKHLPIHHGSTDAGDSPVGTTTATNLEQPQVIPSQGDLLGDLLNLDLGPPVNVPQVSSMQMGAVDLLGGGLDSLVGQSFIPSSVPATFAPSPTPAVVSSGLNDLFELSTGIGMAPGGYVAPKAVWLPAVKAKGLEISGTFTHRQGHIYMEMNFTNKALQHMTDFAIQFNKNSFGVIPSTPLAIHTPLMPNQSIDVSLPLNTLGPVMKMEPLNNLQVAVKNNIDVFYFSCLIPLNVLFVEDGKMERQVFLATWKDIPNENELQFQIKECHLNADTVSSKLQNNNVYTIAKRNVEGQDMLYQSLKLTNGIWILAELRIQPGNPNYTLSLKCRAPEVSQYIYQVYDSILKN
Sequence of Beta-adrenergic receptor kinase 1 (Homo sapiens) (P25098 whole entry, looked up): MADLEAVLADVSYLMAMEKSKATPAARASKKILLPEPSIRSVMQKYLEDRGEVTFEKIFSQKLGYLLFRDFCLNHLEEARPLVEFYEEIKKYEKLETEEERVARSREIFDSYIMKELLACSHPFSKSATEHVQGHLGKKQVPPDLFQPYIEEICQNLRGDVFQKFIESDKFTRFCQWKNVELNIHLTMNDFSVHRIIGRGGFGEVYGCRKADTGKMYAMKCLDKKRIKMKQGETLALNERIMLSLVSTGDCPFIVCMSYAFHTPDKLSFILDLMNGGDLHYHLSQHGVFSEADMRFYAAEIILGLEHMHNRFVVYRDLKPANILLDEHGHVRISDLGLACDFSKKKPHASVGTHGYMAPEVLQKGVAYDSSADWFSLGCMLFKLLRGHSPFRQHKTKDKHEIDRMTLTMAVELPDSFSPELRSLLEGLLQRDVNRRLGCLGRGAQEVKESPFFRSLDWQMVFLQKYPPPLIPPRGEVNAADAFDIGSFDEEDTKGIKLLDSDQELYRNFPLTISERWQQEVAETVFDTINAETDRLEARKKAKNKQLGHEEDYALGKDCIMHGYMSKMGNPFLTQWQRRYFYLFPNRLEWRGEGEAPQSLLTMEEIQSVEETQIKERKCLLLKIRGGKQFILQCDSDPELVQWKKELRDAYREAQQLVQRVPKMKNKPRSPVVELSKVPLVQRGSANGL
Sequence of Beta-2 adrenergic receptor (Homo sapiens) (P07550 whole entry, looked up): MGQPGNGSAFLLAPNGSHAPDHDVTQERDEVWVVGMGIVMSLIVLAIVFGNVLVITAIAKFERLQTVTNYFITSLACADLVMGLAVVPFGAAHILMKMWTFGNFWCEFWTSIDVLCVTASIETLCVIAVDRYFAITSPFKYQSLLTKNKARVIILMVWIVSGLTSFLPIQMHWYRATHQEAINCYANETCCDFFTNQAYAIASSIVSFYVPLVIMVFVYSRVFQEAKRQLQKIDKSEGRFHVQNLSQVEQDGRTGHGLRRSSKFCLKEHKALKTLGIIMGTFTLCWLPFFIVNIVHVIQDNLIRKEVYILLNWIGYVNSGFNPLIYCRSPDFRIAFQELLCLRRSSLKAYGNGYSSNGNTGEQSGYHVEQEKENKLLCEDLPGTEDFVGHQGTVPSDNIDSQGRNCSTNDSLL
Sequence of Integrin beta-1 (Homo sapiens) + Integrin alpha-4 (Homo sapiens) (P05556 whole entry, looked up): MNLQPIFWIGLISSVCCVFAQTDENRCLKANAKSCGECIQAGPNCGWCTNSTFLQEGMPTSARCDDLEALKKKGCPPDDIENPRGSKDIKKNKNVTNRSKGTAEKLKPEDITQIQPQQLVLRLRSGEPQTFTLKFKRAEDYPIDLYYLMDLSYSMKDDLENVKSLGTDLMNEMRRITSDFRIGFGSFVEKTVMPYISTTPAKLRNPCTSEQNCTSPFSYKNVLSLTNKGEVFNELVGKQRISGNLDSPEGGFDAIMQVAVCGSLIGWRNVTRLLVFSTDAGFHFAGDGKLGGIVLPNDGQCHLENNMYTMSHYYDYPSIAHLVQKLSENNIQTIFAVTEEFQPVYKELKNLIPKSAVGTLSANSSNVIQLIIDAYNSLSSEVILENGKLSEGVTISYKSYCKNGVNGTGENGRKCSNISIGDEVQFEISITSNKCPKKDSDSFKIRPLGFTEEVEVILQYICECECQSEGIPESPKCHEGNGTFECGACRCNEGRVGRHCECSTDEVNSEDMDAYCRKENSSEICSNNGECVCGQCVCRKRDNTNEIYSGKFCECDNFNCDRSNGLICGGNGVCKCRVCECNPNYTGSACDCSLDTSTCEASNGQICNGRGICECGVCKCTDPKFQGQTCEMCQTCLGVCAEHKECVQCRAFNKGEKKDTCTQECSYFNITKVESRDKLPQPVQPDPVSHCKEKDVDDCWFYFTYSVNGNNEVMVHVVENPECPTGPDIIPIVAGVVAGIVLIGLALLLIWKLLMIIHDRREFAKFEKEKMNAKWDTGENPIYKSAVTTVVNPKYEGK
Sequence of Integrin beta-1 (Homo sapiens) + Integrin alpha-4 (Homo sapiens) (P13612 whole entry, looked up): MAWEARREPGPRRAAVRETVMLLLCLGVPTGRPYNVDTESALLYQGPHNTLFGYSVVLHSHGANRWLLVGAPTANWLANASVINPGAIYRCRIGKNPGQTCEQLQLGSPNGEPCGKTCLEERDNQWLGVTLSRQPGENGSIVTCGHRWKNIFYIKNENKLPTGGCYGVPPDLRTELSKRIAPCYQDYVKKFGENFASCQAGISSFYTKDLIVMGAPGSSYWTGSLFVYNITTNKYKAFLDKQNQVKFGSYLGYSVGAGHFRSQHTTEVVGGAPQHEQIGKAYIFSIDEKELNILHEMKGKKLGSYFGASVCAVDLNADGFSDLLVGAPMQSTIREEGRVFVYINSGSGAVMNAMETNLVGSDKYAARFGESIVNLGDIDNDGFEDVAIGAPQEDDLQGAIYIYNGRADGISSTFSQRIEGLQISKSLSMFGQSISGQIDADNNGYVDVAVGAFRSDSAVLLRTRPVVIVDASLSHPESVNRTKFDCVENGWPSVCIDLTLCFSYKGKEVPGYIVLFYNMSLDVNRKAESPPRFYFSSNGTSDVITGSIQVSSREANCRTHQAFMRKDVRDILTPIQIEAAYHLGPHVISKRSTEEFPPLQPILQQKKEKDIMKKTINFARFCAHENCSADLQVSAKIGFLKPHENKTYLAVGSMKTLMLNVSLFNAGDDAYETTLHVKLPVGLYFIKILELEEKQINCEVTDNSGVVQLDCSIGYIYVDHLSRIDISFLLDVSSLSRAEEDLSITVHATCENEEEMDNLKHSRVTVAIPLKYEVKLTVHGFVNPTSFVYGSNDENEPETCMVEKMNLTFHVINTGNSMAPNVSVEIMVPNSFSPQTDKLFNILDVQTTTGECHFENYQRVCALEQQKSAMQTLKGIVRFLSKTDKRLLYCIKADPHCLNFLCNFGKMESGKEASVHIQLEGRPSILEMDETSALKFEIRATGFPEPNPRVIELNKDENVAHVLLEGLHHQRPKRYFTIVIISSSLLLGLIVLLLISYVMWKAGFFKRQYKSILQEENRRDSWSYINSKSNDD
Sequence of ATP-binding cassette sub-family B member 6 (Homo sapiens) (Q9NP58 whole entry, looked up): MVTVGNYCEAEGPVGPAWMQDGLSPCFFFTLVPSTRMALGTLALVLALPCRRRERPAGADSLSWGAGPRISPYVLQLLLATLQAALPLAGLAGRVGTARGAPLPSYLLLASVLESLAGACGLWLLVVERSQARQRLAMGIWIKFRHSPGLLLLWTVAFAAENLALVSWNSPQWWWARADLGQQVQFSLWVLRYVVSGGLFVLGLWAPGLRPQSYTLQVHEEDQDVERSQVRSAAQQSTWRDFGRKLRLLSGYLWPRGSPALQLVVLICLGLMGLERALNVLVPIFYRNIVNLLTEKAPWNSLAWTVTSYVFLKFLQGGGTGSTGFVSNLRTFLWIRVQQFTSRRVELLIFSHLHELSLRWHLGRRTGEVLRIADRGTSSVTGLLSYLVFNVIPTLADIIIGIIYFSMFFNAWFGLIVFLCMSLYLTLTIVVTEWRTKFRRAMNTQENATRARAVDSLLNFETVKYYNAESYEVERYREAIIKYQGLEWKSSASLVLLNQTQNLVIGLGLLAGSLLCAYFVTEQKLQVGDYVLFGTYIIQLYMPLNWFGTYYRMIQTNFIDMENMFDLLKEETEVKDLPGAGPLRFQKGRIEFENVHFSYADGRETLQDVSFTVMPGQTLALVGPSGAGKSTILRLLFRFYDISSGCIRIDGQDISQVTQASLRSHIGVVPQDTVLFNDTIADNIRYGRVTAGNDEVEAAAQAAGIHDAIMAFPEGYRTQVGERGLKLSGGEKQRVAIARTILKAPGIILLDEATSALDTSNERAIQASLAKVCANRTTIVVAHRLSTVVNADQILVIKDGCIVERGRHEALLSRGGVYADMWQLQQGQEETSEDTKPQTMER

In the case of `Cc1cc(=O)[nH]c(=S)[nH]1`, the percent of DMSO control GFP in experiment [1] was 97% (inactive). The results for the GFP response vs DMSO in experiment [2] and in experiment [4] were 109% (inactive) and 79.2% (inactive), respectively. In addition, the percent response of DMSO control in experiment [3] is 106% (inactive). In [5], the GFP response, % of DMSO was 96.6% (inactive). The compound further came in with a double positive events in experiment [6] of 64.4%. Moreover, in experiment [6], the vesicle binding response was 223% (inactive). Moreover, the inhibition was 12.3% (inactive) in [7], -0.05% (inactive) in [11] and 12% (inactive) in [15]. Also, the superoxide response (% of plate) in experiment [8] was 113% (inactive). Besides, the aptamer binding inhibition in experiment [9] was -9% (inactive). The values for the response in experiment [10] and in experiment [12] were -11.1% (inactive) and 0.42% (inactive), respectively. In experiment [13], the binding (% of control) was 104% (inactive). For the same compound, the efflux inhibition (fraction of control) in [14] was 0.12 (inactive). In [16], the differentiation response is 0.82% (inactive).

For `COc1ccc2oc(-c3ccco3)cc(=O)c2c1`, in experiment [1], the percent of DMSO control GFP is 103% (inactive). Further, the GFP response vs DMSO in [2] is 92.4% (inactive); in experiment [4], 88% (inactive). For the same compound, in experiment [3], the percent response of DMSO control was 100% (inactive). The GFP response, % of DMSO in experiment [5] is 83.7% (inactive). Besides, the double positive events in experiment [6] is 59.1%. The vesicle binding response in experiment [6] is 23.9% (inactive). For the same compound, the values for the inhibition in [7], in experiment [11] and in experiment [15] were -8.9% (inactive), -28.7% (inactive) and 8% (inactive), respectively. The superoxide response (% of plate) in experiment [8] was 96.6% (inactive). In addition, the aptamer binding inhibition in [9] is 3% (inactive). Besides, the response in experiment [10] is -0.39% (inactive); in experiment [12], 2.89% (inactive). For the same compound, in experiment [13], the binding (% of control) was 100% (inactive). The efflux inhibition (fraction of control) in experiment [14] was -0.28 (inactive). The differentiation response in experiment [16] was -3.4% (inactive).

Regarding `Cc1cc(C)c(NC(=O)NC(=O)C(Cl)(Cl)Cl)c(C)c1`, in [1], the percent of DMSO control GFP is 103% (inactive). Besides, the GFP response vs DMSO in experiment [2] is 97.2% (inactive); in experiment [4] it was 90.7% (inactive). Besides, the percent response of DMSO control in experiment [3] was 101% (inactive). In addition, the GFP response, % of DMSO in [5] was 94.2% (inactive). The compound further returned a double positive events in experiment [6] of 62.2%. Besides, the vesicle binding response in experiment [6] is 464% (inactive). Further, the inhibition is 13% (inactive) in experiment [7], -8.2% (inactive) in experiment [11] and -19% (inactive) in [15]. In addition, the superoxide response (% of plate) in experiment [8] was 97.8% (inactive). Also, the aptamer binding inhibition in experiment [9] was 4% (inactive). In addition, the response in experiment [10] is -6.36% (inactive); in experiment [12] it was 13.6% (inactive). The binding (% of control) in experiment [13] was 96.9% (inactive). The efflux inhibition (fraction of control) in experiment [14] is -0.04 (inactive). The differentiation response in experiment [16] was 0.24% (inactive).

As to `COc1cc(/C=C/C(=O)O)cc(S(=O)(=O)NCCCO)c1OC`, in experiment [1], the percent of DMSO control GFP is 97.3% (inactive). Further, the GFP response vs DMSO in experiment [2] was 98.5% (inactive); in experiment [4] it was 116% (inactive). Besides, the percent response of DMSO control in [3] is 91% (inactive). In addition, in experiment [5], the GFP response, % of DMSO was 105% (inactive). Moreover, the double positive events in experiment [6] was 59.6%. For the same compound, the vesicle binding response in experiment [6] is 157% (inactive). Further, the inhibition in experiment [7] is 6.4% (inactive); in [11], -5.7% (inactive); in [15], 5% (inactive). In experiment [8], the superoxide response (% of plate) is 95.1% (inactive). Further, the aptamer binding inhibition in experiment [9] is 5% (inactive). The response in experiment [10] is 8.94% (inactive); in experiment [12], -0.12% (inactive). In experiment [13], the binding (% of control) was 96.6% (inactive). In addition, in [14], the efflux inhibition (fraction of control) was -0.13 (inactive). In experiment [16], the differentiation response is -15.2% (inactive).
